AMA1-RON2 inh: inhibitors of Plasmodium falciparum AMA1-RON2 interaction; AlphaScreen AMA1-biotinylated RON2 peptide binding; Potency, µM (titrated, usually from 58.2 µM), actives largely listed as inhibitors; hit rate 0.2% among 360,000; AID 720542; note: nearly all actives have a fitted effect of over 45% in size
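AMA1 (3D7) with his tag at 25 nM final met compounds first, then biotinylated RON2 peptide at 25 nM; detection used donor plus acceptor beads, 10 µg/mL apiece, read by AlphaScreen after 30 min at room temperature.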
Pf growth 96h: inhibits malaria parasite growth, 96 h | P. falciparum luciferase reporter growth, 96 h | Potency, µM (series often up to 28.7 µM), most hits filed as inhibitors | hit rate 6.9% among 320,000 | AID 504834
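Parasite growth measured via integrated firefly luciferase reporter in P. falciparum. Infected erythrocytes at 2% hematocrit, 0.05% parasitemia final were treated 96 hours at 37 C under 5% CO2, and luminescence was read.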
Shiga inhibitor: Shiga toxin inhibition | Vero cells, Shiga toxin protein synthesis inhibition reporter | inhibition, % at 38.7 µM | hit rate 9.2% among 290,000 | AID 2315; in the data active = inhibition mostly above about 28%, no sharp cut-off; inactive = mostly below about 43%
HCV inh: blocks hepatitis C virus; Huh7.5.1 HCVcc-Cre infection, luciferase reporter, 44 h; Potency, µM (doses to about 41.8 µM), most hits filed as inhibitors; hit rate 3.4% among 340,000; AID 651820
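A cell-based infection assay in which seeded cells (1,000 per well) receive test compound after 4 h, are inoculated with HCVcc-Cre at approximately 0.5 moi, and are incubated 44 h before luminescence detection.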
Pf growth 48h: P. falciparum growth inhibition at 48 hours (one generation); hit rate 5.9% among 310,000; Potency, µM (titrated, usually from 28.7 µM), usual class: inhibitors; P. falciparum luciferase growth in erythrocytes, 48 h
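Erythrocytes infected with P. falciparum carrying an integrated firefly luciferase reporter (2% hematocrit, 0.1% parasitemia final) were exposed to compounds in RPMI 1640 with 0.5% Albumax at 37 C, 5% CO2. Growth inhibition was scored as reduced luminescence.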
CHX counter: counter-screen for Shiga toxin inhibitors: cycloheximide protein synthesis inhibition. cell reporter, cycloheximide protein synthesis inhibition counterscreen. AID 2314. max response, %. hit rate 12% among 300,000; in the data active = max response mostly above about 13%, no sharp cut-off; inactive = mostly below about 14%; note: read at 38.3 µM for the half of the compounds with a filed dose
Each line names hits and unclear results; the compound was inactive in the other large screens. This is a sample that favours compounds with a hit; in the whole collection about 21% have one here. Unless noted, calls come from the whole dose curve; as a rule, active = well fitted curve in the direction sought with a large enough effect; inconclusive = small, poorly fitted or top-dose-only effect, or another doubt; inactive = no such curve, though single readings can be large; an effect the other way counts as inactive or inconclusive.

COc1ccc(NC(=O)C2CCCO2)cc1OC (stereo unspecified)	none (no result: Pf growth 48h)
O=C(CSc1nnc(-c2cccnc2)o1)Nc1ccccc1Br	none
CNC(=O)CN1C(=O)COc2ccc(S(=O)(=O)N3CCCCCC3)cc21	none
O=C(Nc1ccccc1N1CCN(C(=O)c2ccc(Cl)cc2)CC1)c1ccc2c(c1)OCO2	HCV inh inconclusive, Pf growth 48h 3.7µM (no result: Pf growth 96h)
C/C(=N\NC(=O)c1ccncc1)c1cccc(NC(=O)c2ccc(C(C)(C)C)cc2)c1	Shiga inhibitor 65.8, HCV inh 10µM, CHX counter 27.0
CCCc1ccc2oc(C(=O)N3CCC(C(N)=O)(N4CCCCC4)CC3)c(C)c2c1	HCV inh inconclusive, Pf growth 48h inconclusive
CC(=O)c1ccc(NC(=O)Nc2cccnc2)cc1	CHX counter 27.9
CC(C)CC(N)c1csc(Nc2ccc(C(F)(F)F)cn2)n1 (stereo unspecified)	none (no result: Pf growth 96h, Shiga inhibitor, HCV inh, Pf growth 48h, CHX counter)
S=C(Nc1cccc2ccccc12)NC1CCCCC1	Pf growth 96h inconclusive, Shiga inhibitor 50.8, HCV inh inconclusive, CHX counter 40.3
O=C1C(Cc2cccc([N+](=O)[O-])c2)SC(=Nc2ccccc2)N1c1ccccc1 (stereo unspecified)	AMA1-RON2 inh inconclusive, Pf growth 96h 7.4µM, Pf growth 48h 8.3µM
COc1cccc(C(=O)NCC(=O)N2CCN(c3ccc(C(F)(F)F)cn3)CC2)c1	HCV inh inconclusive, Pf growth 48h inconclusive (no result: Shiga inhibitor, CHX counter)
O=C(Nc1ccccn1)C1CCCN1S(=O)(=O)c1ccc(Cl)cc1 (stereo unspecified)	Pf growth 96h inconclusive
COc1ccc(C(=O)NNC(=O)C2CCCO2)cc1 (stereo unspecified)	none
O=C(O)c1cc(N/N=C/C=C/c2ccccc2[N+](=O)[O-])ccc1Cl	Shiga inhibitor 68, CHX counter 42
CC(C)Cc1cc(C(=O)Nc2cccc(O)c2)no1	none
CCCCn1nc(C(=O)NNC(=O)c2ccncc2)c2ccccc2c1=O	Pf growth 96h inconclusive, Shiga inhibitor 20.2, CHX counter 40.2
C=CCn1c(C)nc2ccccc2c1=O	none
O=C(COc1ccc([N+](=O)[O-])cc1Cl)NCCN1C(=O)CSC1=O	none (no result: Pf growth 96h, Shiga inhibitor, Pf growth 48h, CHX counter)
CC/C(=N/NC(=O)c1ccc2c(c1)OCO2)c1ccccc1O	HCV inh 3.2µM (no result: Pf growth 96h, Shiga inhibitor, Pf growth 48h, CHX counter)
Cc1coc2c(C)c3oc(=O)c(CCC(=O)NCCN4CCOCC4)c(C)c3cc12	Pf growth 96h inconclusive, HCV inh inconclusive, Pf growth 48h inconclusive
O=C(C[n+]1cc(Br)cc(Br)c1)c1ccc(Cl)cc1	Pf growth 96h inconclusive, HCV inh 31.6µM
CCCC(=O)N1CCN(c2ccc(NC(=O)c3cc4ccccc4o3)cc2)CC1	HCV inh 10µM, Pf growth 48h inconclusive
O=C(Nc1c(Cl)cccc1Cl)C1CCN(C(=O)c2cccs2)CC1	none
CCC(C)Nc1cc(C)c(C#N)c2nc3ccccc3n12 (stereo unspecified)	HCV inh inconclusive
O=C(CSc1nnc(-c2ccc(O)cc2)o1)Nc1ccc2c(c1)OCCO2	Shiga inhibitor 39.0, CHX counter 24.8
COc1ccccc1/C=C/C(=O)c1cc(Br)ccc1OC(=O)c1ccco1	HCV inh inconclusive (no result: Pf growth 96h, Shiga inhibitor, Pf growth 48h, CHX counter)
COc1cccc(OC)c1C(=O)NC(=S)Nc1ccc(S(=O)(=O)Nc2nccs2)cc1	Pf growth 48h 13µM
C(=N\Nc1nc(Nc2ccccc2)nc(N2CCOCC2)n1)/c1c[nH]c2ccccc12	Pf growth 96h inconclusive, HCV inh 3.5µM, Pf growth 48h inconclusive, CHX counter 21
CCOc1ccccc1CN1C(=O)c2ccccc2C1C(=O)NC(C)CC (stereo unspecified)	Pf growth 96h 8.28µM
Cc1ccc(CNC(=O)CCc2ccccc2)cc1	CHX counter 15
O=C(O)/C=C/C(=O)Nc1ccc(OC(F)F)cc1	none
O=c1cc(-c2ccc(O)cc2)oc2c1ccc1ccccc12	Pf growth 96h inconclusive (no result: Shiga inhibitor, CHX counter)
Cc1ccc(S(=O)(=O)N/N=C/c2cccs2)cc1	Pf growth 96h inconclusive
O=C(O)CC(=O)Nc1cc(Cl)ccc1O	none (no result: Pf growth 48h)
O=C(NC(=S)NCC1CCCO1)c1ccc(Cl)cc1Cl (stereo unspecified)	Pf growth 96h inconclusive, Shiga inhibitor 56, CHX counter 16
O=C(COC(=O)c1ccc(S(=O)(=O)N2CCCC2)cc1)Nc1ccccc1	none (no result: Shiga inhibitor, CHX counter)
CCOC(=O)C1=C(C)Nc2nc(SCC)nn2C1c1ccc(OC)cc1 (stereo unspecified)	Pf growth 96h 13.1µM
COc1cc(CN2CCCN(C)CC2)cc([N+](=O)[O-])c1O	none (no result: Shiga inhibitor)
Cc1cc(C(=O)N2CCCC(N3CCN(c4cccc(C(F)(F)F)c4)CC3)C2)nn1C (stereo unspecified)	none
Oc1c(Br)cc(/C=N/Nc2ccc(Cl)nn2)cc1Br	Pf growth 96h 1µM, Pf growth 48h 0.52µM
O=C(CCNC(=O)c1ccc([N+](=O)[O-])cc1)Nc1nc2ccccc2[nH]1	none (no result: Shiga inhibitor, CHX counter)
CS(=O)(=O)N1CCC(Oc2cccc(C(=O)NCCCC3CCCC3)c2)CC1	HCV inh inconclusive (no result: Pf growth 96h, Shiga inhibitor, Pf growth 48h, CHX counter)
Cc1cc(Nc2cc(C(=O)O)ccc2C)n2ncnc2n1	none (no result: Pf growth 48h)
COC(=O)[C@@]1(Cc2ccc(OC)cc2)[C@H]2c3cc(C(=O)N4CCCC4)n(Cc4ccccc4)c3C[C@H]2CN1C(=O)c1ccccc1	none (no result: Pf growth 96h, Shiga inhibitor, HCV inh, Pf growth 48h, CHX counter)
O=C(c1ccccc1)C1CCN(C(=O)Nc2ccccc2)CC1	HCV inh inconclusive, Pf growth 48h inconclusive, CHX counter 16
CCCCn1c(N)c(S(=O)(=O)c2ccc(C)cc2)c2nc3ccccc3nc21	Pf growth 96h 12µM, HCV inh inconclusive, Pf growth 48h inconclusive
O=C(/C=C/Nc1cccc(C(F)(F)F)c1)c1ccco1	Shiga inhibitor 80.5, CHX counter 39.3
COc1ccc(-c2cc(C(=O)OCc3ccccn3)c3ccccc3n2)cc1	Pf growth 96h inconclusive, HCV inh inconclusive, Pf growth 48h inconclusive, CHX counter 27
Nc1nc(NCCOCCO)nc(NC2CCCCC2)c1[N+](=O)[O-]	Pf growth 96h 12µM, Pf growth 48h inconclusive
CCCOc1ccc(-c2nc(-c3ccc(N)cc3)cs2)cc1	Shiga inhibitor 62, CHX counter 68 (no result: AMA1-RON2 inh, HCV inh)
CC(C)(C)c1ccc(C(=O)N2CCC(C(=O)NCC3CCCO3)CC2)cc1 (stereo unspecified)	CHX counter 20
COc1ccc(C(=O)c2cnc(/N=C/N(C)C)s2)cc1	Shiga inhibitor active, CHX counter 42
O=C1CCCc2c1cc(-c1ccccc1)n2-c1ccc(O)cc1	none
Cc1ncn(-c2ccccc2)c1-c1ccccc1	HCV inh inconclusive, Pf growth 48h inconclusive (no result: Shiga inhibitor, CHX counter)

Assay outcomes: PubChem, National Center for Advancing Translational Sciences (NCATS)
